From PubChem
The sample as a whole holds a higher share of hits than the screen did.
KDM5B inh: Primary screen for KDM5B Histone Demethylases FDH-coupled qHTS; Lysine-specific demethylase 5B (Homo sapiens), Q9UGL1; KDM5B demethylase, FDH-coupled NADH fluorescence (FDH is formaldehyde dehydrogenase); Potency, µM (titrated, usually from 57.7 µM), most hits filed as inhibitors; 220,000 compounds, 2.6% hits; AID 1347165, 2019; active = well fitted inhibition curve with a large enough effect; also: 0% is about no effect; nearly all actives have a fitted effect of over 70% in size
Target sequence (Q9UGL1 whole entry, looked up): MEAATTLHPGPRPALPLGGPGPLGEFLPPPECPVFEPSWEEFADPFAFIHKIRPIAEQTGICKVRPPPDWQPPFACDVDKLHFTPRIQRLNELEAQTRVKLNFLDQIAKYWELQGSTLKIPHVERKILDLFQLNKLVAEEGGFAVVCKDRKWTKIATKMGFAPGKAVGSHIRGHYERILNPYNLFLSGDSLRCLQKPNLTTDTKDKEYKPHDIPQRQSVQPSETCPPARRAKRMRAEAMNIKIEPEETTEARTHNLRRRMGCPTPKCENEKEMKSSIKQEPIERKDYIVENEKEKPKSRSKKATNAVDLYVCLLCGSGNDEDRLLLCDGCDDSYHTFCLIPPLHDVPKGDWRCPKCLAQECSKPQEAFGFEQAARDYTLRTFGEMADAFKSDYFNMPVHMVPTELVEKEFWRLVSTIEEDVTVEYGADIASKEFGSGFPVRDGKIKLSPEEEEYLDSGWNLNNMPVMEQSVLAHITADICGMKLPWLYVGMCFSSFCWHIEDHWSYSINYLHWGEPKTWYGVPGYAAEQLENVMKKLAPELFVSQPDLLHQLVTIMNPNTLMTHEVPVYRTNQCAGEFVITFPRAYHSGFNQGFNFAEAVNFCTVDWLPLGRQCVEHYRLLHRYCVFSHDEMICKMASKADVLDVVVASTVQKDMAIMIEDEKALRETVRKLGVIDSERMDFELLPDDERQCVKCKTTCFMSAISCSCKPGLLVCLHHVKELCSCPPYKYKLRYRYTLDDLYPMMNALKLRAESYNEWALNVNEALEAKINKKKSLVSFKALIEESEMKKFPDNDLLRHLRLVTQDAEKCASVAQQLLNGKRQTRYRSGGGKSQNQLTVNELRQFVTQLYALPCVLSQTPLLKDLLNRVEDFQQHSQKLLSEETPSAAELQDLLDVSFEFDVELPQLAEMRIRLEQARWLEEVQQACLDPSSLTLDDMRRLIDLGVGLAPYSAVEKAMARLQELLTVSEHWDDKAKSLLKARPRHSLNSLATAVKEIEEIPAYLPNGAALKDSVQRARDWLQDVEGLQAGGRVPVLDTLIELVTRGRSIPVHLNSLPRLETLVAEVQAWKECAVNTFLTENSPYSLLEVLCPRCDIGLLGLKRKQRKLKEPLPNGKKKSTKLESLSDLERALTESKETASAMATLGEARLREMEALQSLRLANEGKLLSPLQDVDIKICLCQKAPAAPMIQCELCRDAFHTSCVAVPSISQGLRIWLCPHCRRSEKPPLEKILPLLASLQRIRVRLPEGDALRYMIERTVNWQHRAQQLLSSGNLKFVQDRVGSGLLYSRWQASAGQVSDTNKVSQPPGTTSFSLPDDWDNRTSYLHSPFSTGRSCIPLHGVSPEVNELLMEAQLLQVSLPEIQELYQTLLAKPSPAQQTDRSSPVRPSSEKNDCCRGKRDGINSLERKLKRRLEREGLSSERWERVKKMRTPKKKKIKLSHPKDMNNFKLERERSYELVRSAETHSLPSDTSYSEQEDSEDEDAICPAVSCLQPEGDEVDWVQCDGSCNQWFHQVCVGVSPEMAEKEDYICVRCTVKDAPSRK
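Inhibition is measured as reduced NADH fluorescence generation from FDH coupling to formaldehyde release. Truncated KDM5BΔAP at 200 nM final acts on H3K4me3 peptide (12.5 µM in substrate mix) in pH 7.5 HEPES buffer with Tween-20, 30 min, room temperature.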
* marks the source's active call; other numbers are inactive results; i = inactive. Potency is read from the fitted curve at half-maximal effect.

SMILES	KDM5B inh
Cc1cc(C)n2ncc(C(=O)N3CCC(=O)N(CC4CC4)C(C(C)C)C3)c2n1 (stereo not given)	31.6µM*
COc1ccc(CCC(=O)NCCC2CCN(C(=O)Nc3cc(F)cc(F)c3)CC2)cc1	i
CC(C)CCNC(=O)CC1Sc2ncccc2N(CC(C)C)C1=O (stereo not given)	i
Cc1noc([C@@H]2CN(C(=O)CCc3c[nH]c4ccccc34)C[C@H]2CO)n1	i
Cc1ccc(C2Cn3nnc(C(=O)N4CCN(C(=O)c5cccc(F)c5)CC4)c3CO2)cc1 (stereo not given)	i
CCN1CCCC12Cc1ccccc1CN(C(=O)c1c(C)noc1C)C2 (stereo not given)	i
CN(C)C[C@@H]1CN(S(C)(=O)=O)C[C@H]1NC(=O)c1nccn1C	i
O=C(Cc1cccs1)N1CCSCC1	i
O=C(Nc1ccccc1)O[C@@H]1CO[C@H]2[C@@H]1OC[C@@H]2n1nnnc1SCc1ccco1	35.5µM*
CC(C)c1noc(-c2cccn3c(CNC(=O)c4c(F)cccc4Cl)nnc23)n1	15.8µM*
COc1ccc(-c2nnc(SCC(=O)NC(C)c3ccc4c(c3)CCCC4)o2)cc1 (stereo not given)	i
Cc1ccsc1C(=O)N1CC(Oc2ccc(-c3nc(-c4ccccc4)no3)cc2)C1	i
CCCCCn1nc(C(=O)Nc2ccc(C(C)=O)cc2)c2ccccc2c1=O	i
CCCOc1ccc(C(N)C(=O)OCC)cc1 (stereo not given)	i
COCCNC(=O)CN1CCN(c2cc(-c3nc4ccccc4s3)c3ccccc3n2)CC1	i
CNC(=O)NC(=O)CN(Cc1ccc2c(c1)OCO2)C1CCCC1	i
O=C(N[C@@H]1CCC[C@@H]1C(=O)N1CCN(c2ccccn2)CC1)c1ccncc1	i
CC(C)(C)C(=O)NCC1CCN(Cc2nc(-c3ccccc3)no2)C1 (stereo not given)	i
Fc1ccc2nc([C@H]3CCN(Cc4cccs4)C3)[nH]c2c1	i
CN1CCN([C@H]2[C@@H]3OC[C@@H](O3)[C@@H](NCc3ccc(-c4ccccc4)cc3)[C@@H]2O)CC1	i
CC(C)NC(=O)NC[C@H]1O[C@@H](CC(=O)N2CCN(c3ccc(F)cc3)CC2)[C@H](O)[C@@H]1O	i
CN1CC(=O)N(C2CCCNC2)Cc2c1ncnc2N(C)Cc1ccc(F)cc1 (stereo not given)	22.4µM*
Cc1ncccc1C(=O)N1CCC(Oc2ccc(-c3noc(-c4ccccc4)n3)cc2)C1 (stereo not given)	i
O=C(Nc1cccc(Cl)c1)N1CCC(n2cnnc2C2CC2)C1 (stereo not given)	i
CCCn1c(Cn2ccnc2C)nc2cc(NC(=O)c3ccccc3OC)ccc21	i
SMILES	KDM5B inh
O=C(Cn1cccc1-c1nc(-c2ccc(F)cc2)no1)NCc1ccccc1Cl	i
CN(C(=O)CN1CCN(Cc2ccccc2)CC1)c1ccccc1C(=O)NCc1ccco1	i
O=C(NCCc1nccc(-c2ccccc2)n1)C1NCCc2[nH]cnc21 (stereo not given)	i
O=C(c1cccc(F)c1)N1CCN(c2nnc3ccc(Cl)cn23)CC1	14.1µM*
Nc1cccc(S(N)(=O)=O)c1	i
COc1ccc(OCCNC(=O)c2cn(C)c3ccccc23)cc1	i
CN(Cc1ccccc1F)c1ccc(S(N)(=O)=O)cn1	i
COCCOCc1nc(C2CCCCN2C(=O)Nc2cccc(C(F)(F)F)c2)no1 (stereo not given)	i
Cc1nc(C(=O)NC2CCN(c3ncccc3C#N)CC2)cs1	28.2µM*
CC(C)n1cnnc1-c1nn(C)c2c1CN(C(=O)c1n[nH]c3ccccc13)CC2	i
COc1cccc(C(=O)NC2CCN(c3cc(C(F)(F)F)ncn3)CC2)c1	i
O=C(CSc1nnc(-c2ccncc2)n1-c1ccc(Cl)cc1)Nc1ccc(F)cc1	i
C=CCCC(CN1CCCOCC1)Oc1nccc(N(C)CC)n1 (stereo not given)	i
CCOc1cc(S(=O)(=O)N2CCN(CCO)CC2)ccc1Cl	i
Nc1nc(CC(=O)N[C@H](c2ccccn2)C2CC(O)C2)cc(=O)[nH]1 (stereo not given in full)	i
CN1[C@@H](CCC(=O)NCc2ccccc2)CNC(=O)[C@@H]2[C@H]1CCN2C1CCOCC1	i
CC(=O)Nc1ccc(C(=O)COc2ncnc3sc4c(c23)CCC4)cc1	i
COc1ccc2c(c1)c(C(C(=O)O)N1CCN(Cc3ccccc3)CC1)cn2CCC(=O)O (stereo not given)	i
COc1ccc(S(=O)(=O)N2CCC(Cc3nncn3C)CC2)cc1	i
COc1ccc(NC(=O)c2cc3c(N4CCSCC4)nc(C)cn3n2)cc1OC	28.2µM*
Cc1ccc(Cl)cc1Nc1nc(N)c(C(=O)c2ccccc2F)s1	i
CN1CCCCCC1C(=O)N1CCN(c2ccc(C#N)cn2)CC1 (stereo not given)	28.2µM*
CN(Cc1ccccc1)Cc1cc(=O)n2cc(Br)ccc2n1	i
COc1ccc(C(=O)NC2CCN(c3cc(-c4ccc(F)cc4)[nH]n3)CC2)cc1F	i
COCCOCCCNC(=O)CCNC(=O)c1ccc(C(C)(C)C)cc1	i
SMILES	KDM5B inh
Cc1cc(C)c2c(=O)cc(C(=O)Nc3ccc(OC(F)F)cc3)oc2c1	i
COc1ccc(Cl)cc1CN(C)C(=O)c1ccc2c(c1)CCCN2S(C)(=O)=O	i
O=C(C[C@H]1NC(=O)c2ccccc2NC1=O)Nc1ccc(C(F)(F)F)cc1	i
CCc1ocnc1C(=O)N1CCC(c2nnc(Cn3cncn3)n2C)CC1	i
N#Cc1ccc(N2CCN(C(=O)CCn3cncn3)CC2=O)cc1	i
CCOC(=O)c1nnn(CC(=O)Nc2ccc(C)cc2Cl)c1C(=O)OCC	i
Fc1ccc(-c2nnc3ccc(NCc4cnccn4)nn23)nc1	i
COC(=O)CNC(=O)c1cc(-c2ccc(Cl)cc2Cl)c2nncn2n1	44.7µM*
COc1ccc(C(=O)N(C)Cc2cc(Br)ccc2OC)cc1F	i
COc1ccc(Cl)cc1NC(=O)Cn1c(N2CCC(C)CC2)nc(C)cc1=O	28.2µM*
COc1ccc(NC(=O)[C@@H]2COCC(=O)N2Cc2ccc(OC)c(OC)c2)cc1Cl	i
CC(=O)Nc1cccc(-c2ccc3ncn(-c4cccnc4)c(=O)c3n2)c1	i
CC(C)(C)NC(=O)c1ccc(NC(=O)C2CCCC2)cc1	i
O=C(c1ccccc1)N1CCC2(CC1)NCc1ccccc1NC2=O	89.1µM*
CN(CCC(=O)c1cccs1)CCC(=O)c1cccs1	i
COC(=O)c1cc(C#N)c(N2CC[C@H](CO)[C@@H](O)C2)nc1C	25.1µM*
COc1cc(/C=C(\C#N)C(=O)c2ccc(C)cc2)ccc1OCc1c(Cl)cccc1Cl	i
CCc1cc(=O)n(CC(=O)NCc2ccc(OC)c(OC)c2)c(N2CCOCC2)n1	i
Cc1ccc(CN2CCCc3nc(C)nc(-c4ccc(O)cc4)c3C2)cc1	i
COc1ccc2[nH]c(C(=O)NCC(=O)N3CCCCCCNC(=O)CC3c3ccccc3)cc2c1 (stereo not given)	15.8µM*
O=Cc1ccc(-c2ccc(Br)cc2Cl)o1	i
CC(=O)NC1(C)CCN(Cc2cnc(-c3ccccc3OCc3ccccc3)s2)CC1	39.8µM*
O=C(NC1CC1)c1ccc2cncn2c1	31.6µM*
Nc1ncc(S(=O)(=O)Nc2ccccc2)cn1	i
Cc1ccc2occ(CC(=O)Nc3sc4c(c3C(=O)NCc3ccco3)CCCC4)c2c1	i
COc1ccc(S(=O)(=O)N2CCc3nn(C)c(=O)n3CC2)cc1Cl	i
O=C(NC1CCCC1)c1ccc(Cl)cc1-n1cnnn1	i
